Laboratory results from PubChem BioAssay (Tox21).
Several values for one entry are separate records, joined by “and”; a condition that tells them apart may be missing. Equal values may be shown once. Records with an inconclusive call do not appear. Entries that show only a call come without a potency. A structure can be active in one record and inactive in another. Activity calls are given as the source filed them. Unless noted, calls follow the shape of the dose curve; as a rule, active = well fitted curve in the direction sought with a large enough effect in the repeat runs; inconclusive = weak or mixed curves; inactive = no such curve, though single readings can be large; an effect the other way counts as inactive or inconclusive.

Key:
[1] = qHTS assay to identify small molecule agonists of the vitamin D receptor (VDR) signaling pathway - cell viability counter screen (AID 743224); also: nearly all actives have a fitted effect of over 50% in size
Procedure, shortened: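 Luminescence from CellTiter-Glo, read after 30 min at room temperature, reports viability of VDR-bla cells treated with compounds for 16 h at 37C in the wells used for the beta-lactamase FRET read.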

[2] = qHTS assay to identify small molecule agonists of the NFkB signaling pathway - cell viability counter screen (AID 1159515; calls by dose curve; also: nearly all actives have a fitted effect of over 55% in size)
Procedure, shortened: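 Luminescence from CellTiter-Glo (30 min, room temperature) gives viability, measured in the same wells as the beta-lactamase reporter read. Cells were NFkB-bla ME-180, 2,000 per well, treated 5 hr with compounds.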

[3] = qHTS assay to identify small molecule agonists of the endoplasmic reticulum stress response signaling pathway - cell viability counter screen (AID 1159517; calls by dose curve;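 also: HeLa cells carrying an ER stress response element beta-lactamase reporter; nearly all actives have a fitted effect of over 50% in size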)
Procedure, shortened: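 Luminescence readout: CellTiter-Glo, 30 min RT, same wells as the ESRE-bla reporter read. HeLa ESRE-bla, 1,500 cells/well, o/n 37 C; cpd 5 hr 37 C/5% CO2.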

[4] = qHTS assay to identify small molecule antagonists of the retinoid-related orphan receptor gamma (ROR-gamma) signaling pathway - cell viability counter screen (AID 1159520); also: nearly all actives have a fitted effect of over 50% in size
Procedure, shortened: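 Tet-on ROR gamma CHO cells (1,000/well) were plated 4 hr, given compounds in DMSO for 2 hr at 37 C, then induced with 1 uM final doxycycline for 16 hr. Viability was read as ATP by CellTiter-Glo luminescence after 30 min.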

[5] = qHTS assay to identify small molecule agonists of the AP-1 signaling pathway - cell viability counter screen (AID 1159525; calls by dose curve; also: nearly all actives have a fitted effect of over 55% in size)
Procedure, shortened: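 ME-180 AP-1-bla, 2500 cells/well, Opti-MEM + 0.5% dialyzed FBS; overnight 37 °C; cpd 15-pt titration, 5 h 37 °C; CellTiter-Glo 30 min RT; luminescence read; normalised to TOAB and DMSO controls.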

[6] = qHTS assay to identify small molecule agonists of the AP-1 signaling pathway (AID 1159526; calls by dose curve)
[7] = target: Retinoic acid receptor RXR-alpha (Homo sapiens) (UniProt P19793); assay: qHTS assay to identify small molecule agonists of the RXR signaling pathway (AID 1159527; calls by dose curve; also: nearly all actives have a fitted effect of over 35% in size)
Sequence of Retinoic acid receptor RXR-alpha (Homo sapiens) (P19793 whole entry, looked up): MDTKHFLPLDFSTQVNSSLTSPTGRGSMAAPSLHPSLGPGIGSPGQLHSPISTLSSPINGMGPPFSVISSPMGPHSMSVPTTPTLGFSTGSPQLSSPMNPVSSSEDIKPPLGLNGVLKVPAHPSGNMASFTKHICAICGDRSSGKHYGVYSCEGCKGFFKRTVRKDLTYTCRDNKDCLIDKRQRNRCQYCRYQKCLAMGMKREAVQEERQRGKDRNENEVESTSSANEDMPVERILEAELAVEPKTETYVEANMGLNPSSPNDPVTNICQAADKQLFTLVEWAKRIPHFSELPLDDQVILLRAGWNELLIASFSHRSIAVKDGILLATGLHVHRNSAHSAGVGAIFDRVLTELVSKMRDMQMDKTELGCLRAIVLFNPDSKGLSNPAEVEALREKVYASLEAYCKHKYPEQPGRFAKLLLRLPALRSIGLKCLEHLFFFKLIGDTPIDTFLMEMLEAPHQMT
Procedure, shortened: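 Fluorescence ratio readout (460 vs 530 nm) from GeneBLAzer RXR-alpha HEK 293T cells after 16 hr compound treatment; cells seeded 5 hr beforehand in low-serum, charcoal-stripped medium.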

[8] = qHTS assay to identify small molecule antagonists of the retinoid acid receptor (RAR) signaling pathway - cell viability counter screen (AID 1159551); also: nearly all actives have a fitted effect of over 35% in size
Procedure, shortened: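 Luminescent ATP quantitation (CellTiter-Glo) gave cell viability in C3RL4 cells exposed to test chemicals for 6 h at 37 C alongside 1 uM final retinol.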

[9] = qHTS assay to identify small molecule antagonists of the retinoic acid receptor (RAR) signaling pathway (AID 1159552; also: nearly all actives have a fitted effect of over 50% in size)
Procedure, shortened: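 Using a RARE-driven luciferase construct in C3RL4 cells, retinol at 1 uM final provided the agonist stimulus while compounds were co-applied. After 6 hours at 37 C, luminescence was recorded to flag inhibitors of retinol signaling.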

[10] = qHTS assay to identify small molecule agonists of the retinoic acid receptor (RAR) signaling pathway (AID 1159553); conditions: C3RL4 RARE luciferase reporter, agonist, 6 h; activation: at 73.3 µM (top of the series) unless noted; also: potency is read from the fitted curve at half-maximal effect
Procedure, shortened: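 Luminescence from a RARE-driven luciferase reporter in C3RL4 cells served as the read-out, measured after 30 min with detection reagent at room temperature. Compounds in DMSO were applied for 6 hr at 37 C following overnight seeding.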

[11] = qHTS assay to identify small molecule antagonists of the vitamin D receptor (VDR) signaling pathway - cell viability counter screen (AID 743225); also: nearly all actives have a fitted effect of over 50% in size
Procedure, shortened: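 In this counter screen, VDR-bla HEK 293T cells receive test compound plus 3 nM final calcitriol for 16 h at 37C. Room-temperature steps of 2 h with the beta-lactamase substrate, then 30 min with CellTiter-Glo, precede the luminescence read.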

[12] = qHTS assay to identify small molecule agonists of the RXR signaling pathway - cell viability counter screen (AID 1159529)
Procedure, shortened: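 Viability read-out for the RXR-alpha agonist qHTS: luminescent CellTiter-Glo signal after 30 min at RT. HEK 293T bla reporter cells, 2% charcoal-stripped FBS, 16 hr compound incubation; tetraoctyl ammonium bromide as cytotoxic control.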

[13] = qHTS assay to identify small molecule antagonists of the estrogen related receptor (ERR) signaling pathway - cell viability counter screen (AID 1224818);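 also: viability measured after 17.5 h of compound exposure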
Procedure, shortened: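 Multiplexed counter screen to separate cytotoxic compounds from true ERR modulators. ERR cells received DMSO-dissolved compounds after a 6 h pre-incubation, were exposed 17.5 h at 37 C, then assayed with CellTiter-Fluor fluorescence.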

[14] = qHTS assay to identify small molecule antagonists of the estrogen related receptor signaling pathway with the pleiotropic PPARgamma coactivator (PGC) cell viability counter screen (AID 1224822;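 also: viability read after 17.5 h compound exposure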)
Procedure, shortened: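 Cells: PGC/ERR, 2,000/well, 1536-well format. Pre-incubation 6 h, 37 C/5% CO2. Compound exposure 17.5 h, 37 C. Detection: CellTiter-Fluor, 30 min, fluorescence.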

[15] = target: Nuclear receptor ROR-gamma (Homo sapiens) (UniProt P51449); assay: qHTS assay to identify small molecule antagonists of the retinoid-related orphan receptor gamma (ROR-gamma) signaling pathway (AID 1159521; also: nearly all actives have a fitted effect of over 50% in size; also: potency is read from the fitted curve at half-maximal effect)
Procedure, shortened: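 Screening format: cell-based luciferase reporter in CHO cells with doxycycline-inducible RORγ. Compound pre-exposure lasts 2 h, doxycycline is 1 uM final, induction runs 16 h at 37 C, and ONE-Glo luminescence is read.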

Row | Structure (SMILES) | Potency [1] | Potency [2] | Potency [3] | Potency [4] | Potency [5] | outcome [6] | Potency [7] | Potency [8] | Potency [9] | Potency [10] | Potency [11] | Potency [12] | outcome [13] | Potency [14] | Potency [15]
1 | CC(C=O)Cc1ccc(C(C)(C)C)cc1 (stereo not given) | inactive | inactive | inactive | inactive | inactive | inactive | inactive | inactive | inactive | inactive |  |  |  |  | 
2 | CCc1cccc(CC)c1N | inactive | inactive | inactive | inactive | inactive | inactive | inactive | inactive |  |  | inactive | inactive |  |  | 
3 | O=C(NCC1CCCCN1)c1cc(OCC(F)(F)F)ccc1OCC(F)(F)F (stereo not given) | inactive | inactive | inactive | inactive | inactive | inactive | inactive | inactive |  |  |  | inactive |  |  | 
4 | COc1ccc([C@@H]2CC(=O)c3c(O)cc(O[C@@H]4O[C@H](CO[C@@H]5O[C@@H](C)[C@H](O)[C@@H](O)[C@H]5O)[C@@H](O)[C@H](O)[C@H]4O)cc3O2)cc1OC | inactive | inactive | inactive | inactive | inactive | inactive | inactive |  | inactive | inactive | inactive |  |  |  | 
5 | Clc1cccc(Cl)c1NC1=NCCN1 | inactive | inactive | inactive | inactive | inactive | inactive | inactive | inactive |  |  | inactive | inactive | inactive | inactive | 
6 | C=C(C)CC(C)(C)C | inactive | inactive | inactive | inactive | inactive | inactive | inactive | inactive | inactive | inactive | inactive | inactive |  |  | 
7 | CC(=O)CC(=O)N(C)C | inactive | inactive | inactive | inactive | inactive | inactive | inactive |  |  |  | inactive | inactive |  |  | inactive
8 | CC(COCC(C)OC(=O)c1ccccc1)OC(=O)c1ccccc1 (stereo not given) | inactive | inactive | inactive | inactive | inactive | inactive |  | inactive | inactive | inactive |  | inactive |  |  | inactive
9 | O=c1c(O)c(-c2ccc(O)c(O)c2)oc2cc(O)cc(O)c12 | inactive | inactive | inactive | inactive | inactive | inactive | inactive | inactive |  | 61.2 µM (active) |  | inactive |  | inactive | inactive and 43.6 µM (active) and 54.5 µM (active)
10 | OCC(O)CS (stereo not given) | inactive | inactive | inactive | inactive | inactive | inactive | inactive | inactive | inactive | inactive | inactive | inactive |  |  | inactive
11 | CCCCCCCC(=O)O | inactive | inactive | inactive | inactive | inactive | inactive | inactive | inactive |  |  |  |  |  |  | inactive
12 | Cc1ccccc1C=O | inactive | inactive | inactive | inactive | inactive | inactive | inactive | inactive |  |  | inactive |  |  |  | inactive
13 | CCCCC(=O)O | inactive | inactive | inactive | inactive | inactive | inactive | inactive | inactive | inactive | inactive | inactive | inactive |  |  | inactive
14 | Cc1ncc(CO)c(CO)c1O | inactive | inactive | inactive | inactive | inactive | inactive | inactive |  |  |  |  | inactive |  |  | inactive
